# Screens deposited in PubChem by several laboratories.
# In the library only some 4.9% were active in any assay of this set; here they are far more common.
# NALP3 yeast inh = NALP3 inflammasome inhibitors in reconstituted yeast, primary screen, luminescence, uHTS | Yeast reconstituted NLRP3/ASC/caspase-1, beta-gal luminescence, 24 h | inhibition, % at 10 µM | hit rate 0.39% among 330,000 | AID 2825, 2010;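 active means inhibition of 50% or more; inactive means inhibition below 50%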;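 further: plate controls were induced DMSO wells for no effect and uninduced yeast grown without galactose for full effect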
# NALP1 inh = NALP1 inflammasome inhibitors in reconstituted yeast, colorimetric, S. cerevisiae, triplicate retest | S. cerevisiae NALP1/ASC/caspase-1 growth, X-gal OD620, 72 h | hit rate 0.61% among 280,000 | inhibition, % at 10 µM; in the data active means inhibition mostly above about 24%, no sharp cut-off; inactive means mostly below about 32%
# tim10-1 inh = growth inhibitors of tim10-1 mutant yeast, primary screen, luminescence, uHTS. S. cerevisiae tim10-1 ts strain growth, BacTiter-Glo, 24 h. inhibition, % at 20 µM. hit rate 2.2% among 330,000. AID 463190, 2010;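 active means inhibition of at least 40%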;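 further: mutant grown at 25 °C; 0% = DMSO wells with yeast and 100% = wells holding no yeast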
# tim23-1 inh = growth inhibitors of tim23-1 mutant yeast, primary screen, luminescence, uHTS | S. cerevisiae tim23-1 growth, BacTiter-Glo luminescence, 24 h | inhibition, % at 20 µM | hit rate 1.3% among 330,000 | AID 463212, 2010;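 active means growth inhibition of the mutant yeast at or above 50%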;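 further: temperature-sensitive mutant grown at 25 °C; plate controls were DMSO-treated mutant yeast for no effect and medium wells lacking yeast for full effect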
# TIM10 inh = growth inhibitors of isogenic TIM10 control yeast, primary screen, counter-screen for tim10-1 yeast inhibitor project, luminescence, uHTS; inhibition, % at 10 µM; hit rate 1.4% among 330,000; S. cerevisiae TIM10 strain growth, BacTiter-Glo luminescence, 24 h; AID 463195, 2010;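 active means inhibition of 40% or more at the single tested concentration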;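 further: wild-type TIM10 isogenic control strain grown at permissive 25 °C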
# SKKanGAS inh = S. pyogenes SKKanGAS growth inhibitors in kanamycin, primary screen, streptokinase expression inhibitor project, SKKanGAS strain, BacTiter-Glo luminescence | AID 1662, 2009 | inhibition, % at 7.5 µM | 6 h | hit rate 1.3% among 300,000;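 active means mean replicate score, as percent of positive control median, at least 50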;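 further: strain carries kanamycin resistance gene driven by streptokinase promoter and grows in 40 µg/ml kanamycin; loss of luminescence reflects streptokinase promoter inhibition or plain growth inhibition; 0% = median of DMSO wells and 100% = positive control at its reference dose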
# tim10-1 confirm = growth inhibitors of tim10-1 mutant yeast, confirmation, single concentration, luminescence, S. cerevisiae | shares compounds with tim10-1 inh | S. cerevisiae tim10-1 ts strain growth, BacTiter-Glo, 24 h | inhibition, % at 20 µM | hit rate 56% among 7,400;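 active means inhibition of yeast growth at or above a set limit in either of two repeat tests at 20 µM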;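 further: tim10-1 mutant grown at permissive 25 °C to find synthetic lethal compounds; 0% = DMSO yeast wells and 100% = medium wells without yeast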
# An asterisk follows results filed as active; ? = inconclusive; . = no result given.
SMILES,NALP3 yeast inh,NALP1 inh,tim10-1 inh,tim23-1 inh,TIM10 inh,SKKanGAS inh,tim10-1 confirm
Cc1ccc(/C=N/NC(=O)CNC(=O)c2cccs2)o1,3,-5,5,11,12,-3,.
CC(=O)COc1ccc2c3c(c(=O)oc2c1)CCCC3,15,-2,13,21,8,2,.
O=S(=O)(Nc1cc(Cl)ccn1)c1ccc(Cl)cc1,-3,-8,42*,36,3,1,23
Cc1ccc(C(=O)O/N=C(\N)c2ccccn2)c(C)c1,36,3,54*,47,39,1,63*
C[C@H](CO)N1C[C@H](C)[C@@H](CN(C)S(=O)(=O)c2ccccc2)Oc2ccc(NS(=O)(=O)c3cn(C)cn3)cc2C1=O,10,.,-6,5,6,.,.
O=C(Nc1ccc(Cl)cc1F)c1cccc2ccccc12,20,9,7,8,-1,11,.
Cc1ccccc1NC(=O)CC1SC(=O)N(c2ccccc2)C1=O (stereo not given),8,-10,45*,37,7,-1,38*
CCCCCCOc1ccc(N2C(=O)CC(N3CCN(CCN=CC4C(=O)CC(C)(C)CC4=O)CC3)C2=O)cc1 (stereo not given),25,41,43*,20,22,18,41*
O=C(NCCn1ccc2ccccc21)c1ccc(S(=O)(=O)N2CCCCC2)cc1,-10,.,41*,34,20,1,27
CCOC(=O)N/N=C\c1ccc(C)s1,19,12,12,5,8,-1,.
COc1ccc(C/C(=N\OC(C)=O)c2ccc(OC)cc2)cc1,5,12,46*,26,7,3,45*
Clc1ccc(Cn2c(/C=C/c3ccco3)nc3ccccc32)cc1,6,49,48*,45,31,12,40*
CC(C)(C)OC(=O)N[C@@H](Cc1ccccc1)c1nnc(S(=O)(=O)Cc2cccc(F)c2)o1,13,-1,59*,23,4,?,50*
COc1cc(Cl)c(C)cc1NC(=O)c1cccc(OC)c1OC,18,6,41*,26,16,12,15
CC(C)(C)C(=O)Nc1nnc(SCc2ccc(F)cc2)s1,30,-6,50*,36,22,5,44*
Cc1no[n+]([O-])c1COc1ccc(/C=N/n2nnnc2N)cc1,8,21,18,28,6,1,.
N#CCc1nn2c(-c3ccccc3)ccnc2c1C#N,-8,6,43*,30,10,-2,28
CN(C)CCN(C(=O)c1cccc2ccccc12)c1nc2cc3c(cc2s1)OCO3,28,23,45*,28,26,2,-1
Cc1ccc(NC(=O)c2cccnc2)cc1C,28,-5,-9,10,0,7,.
CCS(=O)(=O)N1CCC2(CC1)OCCN2S(=O)(=O)c1ccc(OC)cc1,12,.,-8,5,-2,2,.
CCOc1ccc(NC2=C(OC)C(=O)c3ccccc3C2=O)cc1,6,46,44*,29,8,14,9
O=C(NC1CCOc2ccccc21)c1ccccn1 (stereo not given),17,14,13,13,-10,4,.
Cc1nnc(NC(=O)c2ccc(S(=O)(=O)N(C)Cc3ccccc3)cc2)o1,-11,-3,38,8,7,?,.
Cc1ccc(N2C(=O)C3C4C=CC(CNC(=S)Nc5cccc(Cl)c5)(O4)C3C2=O)cc1 (stereo not given),14,27,44*,30,36,6,50*
O=C(NCCCN1CCOCC1)c1ccc(/C=C2\Oc3ccccc3N(Cc3ccccc3F)C2=O)cc1,9,16,47*,42,9,14,12
SMILES,NALP3 yeast inh,NALP1 inh,tim10-1 inh,tim23-1 inh,TIM10 inh,SKKanGAS inh,tim10-1 confirm
CCCn1c2ccccc2c2cnn(CC(=O)NCCCN3CCCC(C)C3)c(=O)c21 (stereo not given),8,0,13,2,-1,-3,.
CC(=O)N1CCN(c2cc(N3CCc4ccccc4C3)c(F)cc2[N+](=O)[O-])CC1,15,5,52*,43,25,7,32*
Cc1ccc(Sc2ccc(CN3CCCC3)cc2[N+](=O)[O-])cc1,36,8,17,18,6,-21,.
O=C(NC1Cc2ccccc2C1)c1cc(COc2ccc(F)cc2Cl)on1,1,-5,17,6,1,-4,.
COc1cc(OC)cc(C(=O)/C=C2\Sc3ccccc3N2C)c1,25,2,20,10,21,-12,.
O=C(CNc1cccc(C(F)(F)F)c1)Nc1cccc(S(=O)(=O)N2CCCC2)c1,-4,.,23,16,17,.,.
CC1CCCCC1n1c(=S)[nH]c2ccccc2c1=O (stereo not given),0,4,42*,38,34,4,3
CCCOc1ccc(C(=O)NNC(=S)NC(=O)c2cc(-c3ccccc3)nc3ccccc23)cc1,37,5,45*,10,33,14,38*
Cc1noc(C)c1COc1ccc(C(=O)NCC(c2c(F)cccc2Cl)N(C)C)cc1 (stereo not given),17,.,-8,6,-4,.,.
Cc1ccccc1SCC(=O)Nc1cccc(C#N)c1,19,12,44*,12,11,4,18
CCCCN(CC)CCCNC(=O)c1cc2cc3ccc(C)cc3nc2o1,8,18,25,23,32,-2,.
CCCCNC(=S)Nc1ccc(C(F)(F)F)cc1,7,16,54*,47,21,9,31*
Cc1cc(C(=O)N2CCN(C(c3ccccc3)c3ccccc3)CC2)no1,11,38,41*,26,35,-5,24
CC1(C)CC(NC(=O)C2CCC(=O)N(C3CC3)C2)CC(C)(C)C1 (stereo not given),14,12,2,9,-7,3,.
Cc1cccc(NCCC(=O)c2ccc([N+](=O)[O-])cc2)c1C,16,20,40*,22,23,2,38*
